Only some compounds are listed: those with a hit (about 3.2% of all), similar ones and a draw of the others.
TROY NFkB inh – TROY signaling inhibition | Q293 LMP1-TROYcd NF-kB luciferase reporter, 4 h | inhibition, % at 10 µM | 360,000 compounds, 0.98% hits | AID 1347056;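 active means compounds whose plate-normalised and pattern-corrected inhibition of the luciferase reporter signal at the single screening dose is 50% or more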
EWS-Fli block – EWS/Fli transcriptional activity inhibition | A673 NR0B1-luciferase reporter, viability-normalised | inhibition, % at 12.6 µM | 350,000 compounds, 0.67% hits;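 active means mean inhibition of at least 50% after viability correction, with every replicate also passing that limit; inconclusive means mean reaches 50% but only one of two replicates passes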;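 further: firefly luciferase signal divided by Alamar Blue viability fluorescence both relative to DMSO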
PAX8 reporter – PAX8 transcriptional activity inhibition. RMG-I TPO-luciferase reporter, SteadyGlo, 24 h. inhibition, % at 12.6 µM. 360,000 compounds, 1.2% hits. AID 652154;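 active means mean replicate inhibition at least 60% with every replicate also reaching 60%; inconclusive means only one of the two criteria is met; inactive means mean below 60% and not all replicates reaching 60%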;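 further: luciferase light reporting Pax8 driven TPO promoter activity; plate controls were median of neutral control wells for no effect and mitoxantrone controls for full effect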
LGR2 antag – blocks bursicon-induced cAMP signaling via Drosophila LGR2; HEK293 LGR2, CRE-luciferase, bursicon-stimulated, 4 h; inhibition, % at 9.99 µM; 380,000 compounds, 0.35% hits; AID 720647;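 active means drop in luminescence signal, shown as inhibition above about 50% in the replicate tests, limit read from the data, passing the limit was not always enough; inconclusive means probably only some replicates passing the limit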;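 further: agonist challenge used bursicon conditioned medium at about half maximal strength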
TWEAK Fn14 block – inhibitors of TWEAK-Fn14 interaction signaling; 360,000 compounds, 2% hits; inhibition, % at 10 µM; AID 1159606; TWEAK-stimulated Fn14 reporter cells, luciferase luminescence, 8 h; in the data active means inhibition above about 50%
EBV LMP1 NFkB – reduces LMP1-driven NF-kappaB luciferase signal | 350,000 compounds, 0.69% hits | inhibition, % at 12.5 µM | LMP1-induced NF-kappaB luciferase reporter cells, luminescence | AID 504558; in the data active means inhibition above about 41%; inconclusive means no clear call, values can overlap the other calls;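 further: 0% = neutral control wells and 100% = reference inhibitor control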
* hit, by the source's call; ? = inconclusive; · = not tested or not shown.

SMILES	TROY NFkB inh	EWS-Fli block	PAX8 reporter	LGR2 antag	TWEAK Fn14 block	EBV LMP1 NFkB
CSc1nccn1C(=O)c1ccccc1[N+](=O)[O-]	-9.3	-5.5	1.6	6.1	107.8*	4.3
Cc1cc(C(C)(C)C)oc1C(=O)NCCCNC(=O)c1oc(C(C)(C)C)cc1C	·	·	·	·	74.1*	-1.7
O=C(Nc1ccccn1)C(=O)Nc1ccccn1	28.6	-61.4	-11.8	-10.3	51.0*	-15.4
COc1ccc(-c2ccc3c(c2)[C@@H]2[C@@H](CCN2C(=O)C2CCCC2)[C@H](CO)N3C)cc1	·	-1.3	75.5*	-10.8	·	·
COc1ccc(Oc2ccc3c(C(F)(F)F)cc(C(F)(F)F)nc3n2)cc1	14.0	·	-12.1	·	7.8	5.2
COC(=O)c1ccc(C(=O)Nc2ccc3nc(-c4ccncc4)[nH]c3c2)cc1	-6.1	6.8	40.6	-10.1	35.2	9.0
C[C@@H]1CN([C@@H](C)CO)C(=O)c2cc(NS(=O)(=O)c3cn(C)cn3)ccc2O[C@@H]1CN(C)S(=O)(=O)c1ccc(Cl)cc1	·	-2.3	-24.6	-5.4	·	·
Cc1[nH]c(C)c(C(=O)/C=C/c2ccc([N+](=O)[O-])cc2)c1C	10.2	63.2*	2.0	·	59.6*	-203.2
O=C(NC1CCCCC1)c1noc2c1CCCCC2	41.9	·	·	-56.7	54.7*	-9.9
COc1ccc(S(=O)(=O)N(C)C[C@H]2OCCCC[C@@H](C)Oc3ccc(NC(=O)NC4CCCCC4)cc3C(=O)N([C@H](C)CO)C[C@@H]2C)cc1	·	-12.6	3.1	6.3	·	·
COc1cccc(/C=N/NC(=O)CN2CC(c3ccccc3)CC2=O)c1OC (stereo not drawn)	-9.9	4.5	-2.5	·	2.5	74.6*
CCCNC(=O)N1CC2(CCN(C(=O)c3cccnc3)CC2)c2c([nH]c3cc(OC)ccc23)[C@@H]1CO	·	-7.8	·	-9.3	·	·
CCCCCCCCN1C(=O)[C@H](CC(=O)NCC2CCCCC2)C[C@@]2(C(=O)OCC)CCCC=C12	51.1*	18.4	12.5	-0.4	-2.0	·
COc1ccc(-c2ccc(C3[C@H]4CNC[C@@H]3N4S(=O)(=O)c3cccc(OC)c3)cc2)cc1 (stereo partly drawn)	·	-5.5	4.7	6.8	·	·
CO[C@H]1CC[C@H]2CCN(C)C(=O)[C@@H](C)CN(C)C(=O)c3cc(C#N)ccc3OC[C@H]1O2	·	1.1	-12.1	-0.6	·	·
Cc1cc(C)c2c(c1)/C(=N/NC(=O)c1cc(C)oc1C)CCC2	-18.9	-1.5	98.9*	0.5	4.9	-4.1
OC[C@@H]1[C@H](c2ccc(C#CC3CCCC3)cc2)[C@H]2CN(CCC(F)(F)F)CCCCN12	·	59.7*	28.7	0.3	·	·
CC(=O)N1[C@@H](CO)[C@@H](c2ccccc2)C12CN(Cc1cc(F)ccc1F)C2	·	-4.8	-5.2	-10.1	·	·
COc1ccc(C(NC(=O)C2CCN(CCOc3ccc(F)cc3)CC2)c2cccs2)cc1 (stereo not drawn)	11.0	10.2	-2.0	2.8	-3.5	·
O=C(CN1C(=O)CCC1=O)Nc1nc(-c2nc3ccccc3s2)cs1	-6.1	-84.0	-131.2	-54.4	82.8*	-1.6
CC[C@]1(c2ccccc2OC)ON(c2ccccc2C(F)(F)F)C1=O	·	22.8	83.7*	-3.5	·	·
CC[C@]12c3[nH]c4cc(CCC(=O)N(C)C)ccc4c3CCN1C(=O)[C@@H](CC(=O)NCC13CC4CC(CC(C4)C1)C3)C[C@@H]2C(=O)N1CCN(C(=O)c2ccco2)CC1	-2.3	19.1	5.7	-11.0	95.8*	12.1
CC(C)(C)c1ccc(C(=O)n2cnc3ccccc32)cc1	63.7*	6.9	10.8	-1.1	77.6*	1.6
FC(F)(F)c1ccc(-c2nc3ccccc3s2)cc1	18.8	-65.5	-49.7	-86.2	23.0	·
Cc1ccc(Nc2nc(N)c3ccccc3n2)cc1C	26.5	44.2	-12.0	80.6*	68.4*	17.9
SMILES	TROY NFkB inh	EWS-Fli block	PAX8 reporter	LGR2 antag	TWEAK Fn14 block	EBV LMP1 NFkB
Cc1cccc(CSC(Nc2ccc(F)cc2)=C(C#N)C#N)c1	47.8	·	51.3	?	64.4*	5.9
O=C(C[C@H]1CC[C@@H]2[C@H](COC[C@@H](O)CN2Cc2ccc(Oc3ccccc3)cc2)O1)Nc1nccs1	·	19.7	18.0	2.0	·	·
O=C(C1CC1)N1CC(=O)N2[C@H](C1)[C@H](c1ccc(C#Cc3cccc(F)c3)cc1)[C@@H]2CO	·	2.2	68.6*	10.7	·	·
O=C(COc1ccc(C(=O)c2ccc(F)cc2)cc1)NCc1ccc(F)cc1	9.2	57.1*	20.9	19.6	26.7	4.1
COc1cccc(S(=O)(=O)N[C@@H]2CC[C@H](CCn3cc(-c4ccccc4OC)nn3)O[C@@H]2CO)c1	·	7.5	17.0	9.4	·	·
Cc1ccc(F)cc1-c1cc(C(=O)NCc2cc(C(F)(F)F)cc(C(F)(F)F)c2)[nH]n1	53.0*	-4.4	6.4	6.3	19.2	·
O=[N+]([O-])c1ccc(NC(=S)N2CCN(c3ccccc3)CC2)cc1	7.8	·	2.4	4.3	55.9*	-4.8
O=C1CCCCCCCN1Cc1ccccc1	0.3	4.9	-3.5	8.1	17.1	5.1
O=C(CC1CC1)N1[C@H](CO)[C@@H](c2ccccc2)C12CN(S(=O)(=O)c1ccccc1)C2	·	5.0	1.8	-4.0	·	·
CCCC#Cc1ccc([C@H]2[C@@H](CO)N3CCCCN(S(C)(=O)=O)C[C@H]23)cc1	·	-6.1	0.7	-8.3	·	·
C[C@H](NC(=O)C[C@H]1CC[C@@H]2[C@H](COC[C@H](O)CN2Cc2ccc(C(F)(F)F)cc2)O1)c1ccccc1	·	13.3	11.4	-6.4	·	·
CC1=NOC(=O)/C1=C\c1ccc(-c2cccc(Cl)c2)o1	56.6*	·	·	·	66.8*	-5.5
CN(C)CC(=O)Nc1ccc2c(c1)[C@@H]1C[C@@H](CC(=O)NCc3ccccn3)O[C@@H](CO)[C@@H]1O2	·	-6.8	-13.6	-4.8	·	·
CC(=O)Nc1ccc(S(=O)(=O)N2CCN(S(=O)(=O)N3CCCCCC3)CC2)cc1	7.4	·	·	12.4	-2.2	5.1
C[C@@H]1CN([C@@H](C)CO)C(=O)c2cc(C#CCN(C)C)cnc2O[C@@H]1CN(C)Cc1ccc(-c2ccccc2)cc1	·	35.5	·	-11.8	·	·
O=C([O-])c1ccccc1-[n+]1c(-c2ccccc2)cc(-c2ccccc2)cc1-c1ccccc1	16.7	-1.7	85.2*	15.7	8.5	20.6
O=C1CC(C(=O)Nc2ccccc2)C2(CCCCC2)O1 (stereo not drawn)	9.2	·	·	·	-5.0	65.3*
C[C@H]1CN([C@@H](C)CO)C(=O)Cc2cc(NC(=O)Nc3ccc4c(c3)OCO4)ccc2O[C@H]1CN(C)S(=O)(=O)c1ccc(Cl)cc1	·	58.4*	·	8.2	·	·

From PubChem
